Test systems include DU-145 prostate; K-562 leukemia; MALME-3M melanoma; MDA-MB-231 breast; RXF 393 renal; SF-268 CNS; SF-295 CNS; SF-539 CNS; UACC-257 melanoma; M14 melanoma.
Holding throughout (test): NCI-60 one-dose screen, 48 h (100 = growth as untreated, 0 = no growth, -100 = all killed)
What all share (conditions): 10 µM unless noted

Compounds without any hit were thinned out: in the full panel of roughly 83,000, 20% have a hit.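 Interpretation: 100, growth as untreated; towards 0, rising growth inhibition; 0, no net growth; 0 to -100, cell death. Compounds scoring below 10 were considered active.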 Unmarked numbers belong to inactive results. The source made the active and inactive calls.

On to `C#CCOc1cccc(Nc2ncnc3c(NC(=O)C=C)cccc23)c1`, for which the growth was -1.57% (active) with DU-145 prostate; 5% (active) in the test with K-562 leukemia; 31.3% with MALME-3M melanoma; 26.3% with MDA-MB-231 breast; -3.19% (active) in the test on RXF 393 renal; 20.7% in the test with SF-268 CNS. Also, the growth in the test with SF-295 CNS was 53.6%; in the test with SF-539 CNS it was 5.67% (active); in the test with UACC-257 melanoma, 33%; with M14 melanoma, 19.9%.

`C/C(=C(/c1ccc(Cl)cc1)c1ccc(OCCN2CCCC2)cc1)c1ccc(Cl)cc1`: the growth was 98.1% in the test on DU-145 prostate; 20.3% in the test with K-562 leukemia; 81.5% with MALME-3M melanoma; 94% with MDA-MB-231 breast; 72% in the test with RXF 393 renal; 91.5% with SF-268 CNS. For the same compound, the growth in the test with SF-295 CNS is 100%; with SF-539 CNS it was 91.8%; in the test with UACC-257 melanoma it was 98.6%; in the test with M14 melanoma it was 75.8%.

Turning to `O=c1oc2ccc([N+](=O)[O-])cc2cc1Br`, the growth with DU-145 prostate was 109%; in the test with K-562 leukemia it was 102%; with MALME-3M melanoma, 107%; in the test with MDA-MB-231 breast, 109%; with RXF 393 renal, 108%; in the test on SF-268 CNS it was 103%. Moreover, the growth was 98.8% in the test on SF-295 CNS, 82.2% in the test on SF-539 CNS, 104% in the test on UACC-257 melanoma and 104% in the test on M14 melanoma.

As to `COc1cc(/C=C/C(=O)c2cccc(Nc3nc(Nc4ccccc4)nc(Nc4ccccc4)n3)c2)cc(OC)c1OC`, the growth in the test with DU-145 prostate is 60.9%; with K-562 leukemia, 24.1%; in the test with MALME-3M melanoma, 69%; in the test with MDA-MB-231 breast, 56%; with RXF 393 renal, -32.4% (active); in the test with SF-268 CNS, 73.4%. Moreover, the growth in the test on SF-295 CNS was 72.9%; with SF-539 CNS, 78.7%; in the test with UACC-257 melanoma, 106%; with M14 melanoma it was 78.5%.

In the case of `CCN(CC)CCSc1nc(-c2ccccc2)c(C#N)c(=O)[nH]1`, the growth in the test on DU-145 prostate was 112%; in the test with K-562 leukemia, 129%; in the test with MALME-3M melanoma, 140%; in the test on MDA-MB-231 breast it was 116%; in the test on RXF 393 renal, 118%; in the test on SF-268 CNS, 102%. Further, the growth in the test on SF-295 CNS is 105%; in the test on SF-539 CNS it was 100%; in the test with UACC-257 melanoma, 111%; with M14 melanoma it was 111%.

`Cc1ccc(-c2csc(NC(=O)CN3CCN(c4cc5c(cc4F)c(=O)c(C(=O)O)cn5C4CC4)CC3)n2)cc1`: the growth was 13.1% in the test on DU-145 prostate; 9.66% (active) in the test on K-562 leukemia; -2.34% (active) in the test on MALME-3M melanoma; 6.47% (active) with MDA-MB-231 breast; 27.2% in the test with RXF 393 renal; 23.2% in the test on SF-268 CNS. Moreover, the growth is -2.97% (active) in the test with SF-295 CNS, 23.7% in the test with SF-539 CNS, -12.9% (active) in the test on UACC-257 melanoma and 23% in the test on M14 melanoma.

With `Brc1c2c(c(Br)c3ccccc13)CCCC2`, the growth in the test on DU-145 prostate is 110%; in the test on K-562 leukemia it was 94.7%; with MALME-3M melanoma, 108%; in the test with MDA-MB-231 breast, 91%; with RXF 393 renal, 101%; in the test on SF-268 CNS it was 104%. Further, the growth was 101% in the test with SF-295 CNS, 102% with SF-539 CNS, 89.8% in the test with UACC-257 melanoma and 99.1% with M14 melanoma.

As for `CC(C)N1CN2C(=S)NC3C2N(C1)C(=S)N3C` (stereo not given), the growth was 104% in the test with DU-145 prostate; 102% with K-562 leukemia; 105% with MALME-3M melanoma; 110% with MDA-MB-231 breast; 105% in the test with RXF 393 renal; 96% in the test with SF-268 CNS. For the same compound, the growth with SF-295 CNS is 98%; in the test on SF-539 CNS, 109%; with UACC-257 melanoma, 95%; in the test on M14 melanoma, 105%.

On to `CCNc1nc(-c2ccc(Cl)c(OC)c2)c(-c2ccnc(NCCCNS(=O)(=O)c3ccc(Cl)cc3)n2)s1`, for which the growth with DU-145 prostate is 74.3%; in the test on K-562 leukemia it was 32.3%; with MALME-3M melanoma it was 7.63% (active); in the test on MDA-MB-231 breast, 50.9%; with RXF 393 renal it was 70.2%; in the test on SF-268 CNS, 60.4%. The growth is 70.3% in the test with SF-295 CNS, 86.6% in the test with SF-539 CNS, 29.2% in the test with UACC-257 melanoma and 23% in the test with M14 melanoma.

Consider `O=C1c2cccnc2C(=O)c2c1c(C(=O)NCCCN1CCCCC1)c1ccccn21`, for which the growth with DU-145 prostate is -94.4% (active); in the test with K-562 leukemia it was -25.4% (active); with MALME-3M melanoma, -92.6% (active); with MDA-MB-231 breast, -3.12% (active); in the test on RXF 393 renal, -39.5% (active); in the test on SF-268 CNS, -13% (active). Moreover, the growth with SF-295 CNS was -13.6% (active); in the test on SF-539 CNS, -61.2% (active); with UACC-257 melanoma, -82.8% (active); with M14 melanoma it was -88.1% (active).

Consider `O=C1C(Cl)=C(Nc2ccc(O)cc2)C(=O)N1Cc1ccc(Cl)cc1`, for which the growth in the test on DU-145 prostate is 90.2%; with K-562 leukemia it was 11.9%; with MALME-3M melanoma, 76.2%; in the test with MDA-MB-231 breast it was 74.1%; in the test on RXF 393 renal, 64.3%; with SF-268 CNS, 57.5%. In addition, the growth with SF-295 CNS is 97.4%; in the test with SF-539 CNS, 65%; in the test with UACC-257 melanoma, 70%; with M14 melanoma, 24.2%.

As for `COC(=O)c1cc(-c2ccc(OC)cc2)[nH]c1N/N=C/c1c(Cl)cccc1Cl`, the growth with DU-145 prostate was -26.2% (active); with K-562 leukemia, 0.823% (active); with MALME-3M melanoma it was 24.7%; in the test with MDA-MB-231 breast, 7.56% (active); in the test with RXF 393 renal it was -44.2% (active); in the test on SF-268 CNS it was 13.8%. In addition, the growth is -28.2% (active) with SF-295 CNS, -38.8% (active) in the test on SF-539 CNS, 14.2% in the test with UACC-257 melanoma and -59.3% (active) in the test with M14 melanoma.

Regarding `N=C(N)c1ccc(-c2ccc(-c3cc(Cl)cc(Cl)c3)o2)o1`, the growth with DU-145 prostate was -87.7% (active); in the test with K-562 leukemia, -59.7% (active); in the test on MALME-3M melanoma, -89.6% (active); in the test with MDA-MB-231 breast, -68.2% (active); in the test with RXF 393 renal, -88.8% (active); in the test with SF-268 CNS, -56.4% (active). Further, the growth is -83.5% (active) with SF-295 CNS, -85% (active) in the test with SF-539 CNS, -73% (active) with UACC-257 melanoma and -54.1% (active) in the test on M14 melanoma.

For the compound `COC(=O)/C(CCC=C(C)C)=C1\[C@@H](OC(C)=O)C[C@@]2(C)[C@H]1C[C@@H](O)[C@H]1[C@@]3(C)CC[C@H](NCCN)[C@@H](C)[C@@H]3CC[C@@]12C`, the growth with DU-145 prostate was 65.4%; with K-562 leukemia, -7.67% (active); in the test with MALME-3M melanoma, 89.4%; with MDA-MB-231 breast it was 93%; in the test on RXF 393 renal, 57.8%; in the test with SF-268 CNS, 76.6%. In addition, the growth in the test with SF-295 CNS was 98.2%; with SF-539 CNS, 90.2%; with UACC-257 melanoma, 99.7%; in the test on M14 melanoma, 87%.

These data come from PubChem BioAssay (NCI).
